From PubChem BioAssay
FXIIa inh: human FXIIa protease inhibitors, primary screen, biochemical, single well; Coagulation factor XII (Homo sapiens), P00748; AID 701, 2007; inhibition, % at 10 µM; purified human FXIIa, AMC substrate fluorescence, 2 h; 0.2% of 33,000 active; in the data active = inhibition above about 30%;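 note: 0% = enzyme with vehicle only and 100% = no enzyme blank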
FXIa inh: human FXIa protease inhibitors, primary screen, biochemical, single compound per well | Coagulation factor XI (Homo sapiens), P03951 | purified human FXIa, fluorogenic AMC substrate cleavage | inhibition, % at 10 µM | 0.3% of 33,000 active | AID 687, 2007;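 active = inhibition above 40% in the primary screen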;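 note: 0% = enzyme without compound and 100% = blank wells lacking enzyme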
* = called active by the depositor. Only a selection was taken, and hits are over-represented in it overall.

SMILES | FXIIa inh | FXIa inh
COc1ccc(CCC(C)NCCc2ccccc2)cc1 (configuration not stated) | 10 | -9
CNCCCc1ccccc1 | 3 | 41*
c1ccc2cc3cc4ccccc4cc3cc2c1 | -1 | 5
